Test results as given in PubChem BioAssay.
Calls of active or inactive are those of the source. Unless noted, how the calls were made is not given here.

Experiments:
[1] = system: Wnt5a (protein binding on small-molecule microarray); experiment: small molecules binding Wnt5a protein – biophysical, small-molecule microarray, 635/667 nm fluorescence, primary screen (AID 1142); details: 635 nm fluorescence, higher = more signal;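 further: fluorescence read at 667 nm with signal to noise per printed feature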
[2] = ATP-based viability of Huh7 replicon cells – cell-based, CellTiter-Glo luminescence, basal, 48 h, cytotoxicity control for HCV replication inhibitor project, primary screen (AID 1143); details: higher = more signal, called active from +8 up or from −8 down;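 further: Huh7 hepatoma cells carrying a hepatitis C replication reporter with no stimulus; test concentration not given here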
[3] = Pseudomonas biofilm growth suppression – PAO1 strain, BacTiter-Glo luminescence, LB-PBS, primary screen (AID 1144); details: P. aeruginosa PAO1 biofilm, 12 h, higher = more signal
[4] = basal CRE-LacZ reporter activity in PC12 – cell-based, unstimulated, primary screen (AID 1145); details: no forskolin, luminescence, 4.5 h, higher = more signal, called active from +8 up or from −8 down
[5] = forskolin-driven CRE-LacZ activity in PC12 – cell-based, CRE-LacZ reporter, forskolin-stimulated, primary screen (AID 1146); details: luminescence, 4.5 h, higher = more signal, called active from +8 up or from −8 down;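 further: PC12 cells with 6xCRE LacZ reporter stimulated by forskolin 10 µM; beta-galactosidase reporter signal reflecting CREB driven transcription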
[6] = molecular target: Streptavidin (Streptomyces avidinii) (UniProt P22629); experiment: compounds binding control protein streptavidin – biophysical, small-molecule microarray, 635/667 nm fluorescence, artefact control for SMM compound annotation, primary screen (AID 1147); details: higher = more signal;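 further: signal reflects streptavidin binding to arrayed compounds as a control protein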
[7] = probe aInhba binding on compound microarray – biochemical, small-molecule microarray, 635/667 nm fluorescence, primary screen (AID 1148); details: higher = more signal;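 further: score merges 667nm spot fluorescence with signal-to-noise for antibody binding to printed compounds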
Torsin-1A (Homo sapiens) [8] = molecular target: Torsin-1A (Homo sapiens) (UniProt O14656); experiment: TOR1A wild-type binding on microarray – cell lysate, small-molecule microarray, lysate, 635/667 nm, primary screen (AID 1149); details: COS7 hTOR1A-WT lysate, 635 nm fluorescence, higher = more signal
Torsin-1A (Homo sapiens) [9] = molecular target: Torsin-1A (Homo sapiens) (UniProt O14656); experiment: torsin A mutant lysate binding on microarrays – cell lysate, small-molecule microarray, COS7 lysate, 635/667 nm fluorescence, primary screen (AID 1150); details: COS7 hTOR1A mutant lysate, 635 nm fluorescence, higher = more signal;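 further: score pools 667 nm emission and signal to noise measuring lysate protein binding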
[10] = system: Sonic hedgehog protein (Shh); experiment: Sonic hedgehog microarray binding compounds – biochemical, small-molecule microarray, 635/667 nm fluorescence, primary screen (AID 1151); details: 635 nm fluorescence, higher = more signal;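 further: Shh protein binding to compounds spotted on small-molecule microarray slides; score combines spot fluorescence intensity with signal-to-noise across triplicate slides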
[11] = optical density shifts of acrAB sulA E. coli – strain DRC41, OD650, 48 h, E. coli filamentation inducer project, primary screen (AID 1152); details: higher = more signal, called active from +8 up or from −8 down;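 further: E. coli MC1000 strain DRC41 lacking acrAB efflux pump and sulA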
[12] = probe aLefty1 binding on compound microarray – biochemical, small-molecule microarray, 635/667 nm fluorescence, primary screen (AID 1153); details: higher = more signal;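 further: score merges spot fluorescence with signal-to-noise ratio from the scanned slide images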
[13] = plasmodial surface anion channel blockers, osmotic lysis – cell-based, P. falciparum Indochina, OD700, 1 h, primary screen (AID 1154); details: P. falciparum Indochina infected RBC osmotic lysis, higher = more signal, called active from +8 up or from −8 down
[14] = plasmodial surface anion channel blockers, osmotic lysis – cell-based, P. falciparum Indochina, OD700, 2 h, primary screen (AID 1155);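 further: lysis reports solute entry through the parasite surface anion channel PSAC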; details: P. falciparum Indochina infected erythrocytes, higher = more signal, called active from +8 up or from −8 down
[15] = changes in parasitized red cell lysis, either direction – P. falciparum Indochina, OD700, 3 h, PSAC antagonist project, primary screen (AID 1156); details: P. falciparum-infected erythrocytes, osmotic lysis, higher = more signal, called active from +8 up or from −8 down
[16] = plasmodial surface anion channel blockers, osmotic lysis – cell-based, P. falciparum Indochina, OD700, 18 h, primary screen (AID 1157); details: P. falciparum Indochina infected erythrocytes, osmotic lysis OD700, 18 h; higher = more signal, called active from +8 up or from −8 down
[17] = S6 kinase pathway phospho-S6 level changes – cell-based, A549, cytoblot, luminescence, serum-stimulated, primary screen (AID 1158); details: 5 h, higher = more signal;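 further: serum-stimulated A549 lung adenocarcinoma cells; signal is phosphorylated S6 detected by cytoblot immunostaining with HRP secondary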
[18] = molecular target: NADPH oxidase 2 (Homo sapiens) (UniProt P04839); experiment: compounds shifting NOX2 Amplex Red fluorescence – cell-based, HEK293-NOX2, PMA-stimulated, NOX inhibitor project, primary screen (AID 1159); details: 45 min, higher = more signal, called active from +8 up or from −8 down; further: test concentration not given here
[19] = molecular target: NADPH oxidase 4 (Homo sapiens) (UniProt Q9NPH5); experiment: compounds shifting NOX4 Amplex Red fluorescence – cell-based, HEK293-NOX4, tetracycline-induced, NOX inhibitor project, primary screen (AID 1160); details: HEK293-NOX4, Amplex Red H2O2 fluorescence, 45 min; higher = more signal, called active from +8 up or from −8 down
[20] = molecular target: NADPH oxidase 5 (Homo sapiens) (UniProt Q96PH1); experiment: compounds shifting NOX5 Amplex Red fluorescence – cell-based, HEK293-NOX5, NOX inhibitor project, primary screen (AID 1161); details: HEK293-NOX5, ionomycin, 45 min, higher = more signal
Sequence of NADPH oxidase 5 (Homo sapiens) (Q96PH1 whole entry, looked up): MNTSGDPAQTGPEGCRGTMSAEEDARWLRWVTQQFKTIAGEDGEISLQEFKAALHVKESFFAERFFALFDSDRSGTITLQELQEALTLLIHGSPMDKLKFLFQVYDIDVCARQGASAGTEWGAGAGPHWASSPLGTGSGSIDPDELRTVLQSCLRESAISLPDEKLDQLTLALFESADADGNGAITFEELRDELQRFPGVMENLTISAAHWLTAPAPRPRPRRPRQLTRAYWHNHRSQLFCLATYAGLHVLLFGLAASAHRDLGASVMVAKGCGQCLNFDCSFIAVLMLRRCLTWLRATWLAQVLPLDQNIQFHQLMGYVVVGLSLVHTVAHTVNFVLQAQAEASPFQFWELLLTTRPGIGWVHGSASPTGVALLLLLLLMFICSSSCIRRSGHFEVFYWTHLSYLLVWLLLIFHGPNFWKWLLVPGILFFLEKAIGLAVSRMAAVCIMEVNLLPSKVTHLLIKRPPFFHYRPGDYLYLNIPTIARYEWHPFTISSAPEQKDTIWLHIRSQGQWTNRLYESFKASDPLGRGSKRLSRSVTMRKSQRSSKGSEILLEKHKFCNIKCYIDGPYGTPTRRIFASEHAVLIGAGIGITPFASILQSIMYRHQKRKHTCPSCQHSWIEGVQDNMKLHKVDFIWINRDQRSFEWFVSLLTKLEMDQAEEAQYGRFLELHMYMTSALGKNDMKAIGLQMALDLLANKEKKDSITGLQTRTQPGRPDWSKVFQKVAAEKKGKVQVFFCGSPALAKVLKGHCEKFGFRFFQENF

Sequence of Streptavidin (Streptomyces avidinii) (P22629 whole entry, looked up): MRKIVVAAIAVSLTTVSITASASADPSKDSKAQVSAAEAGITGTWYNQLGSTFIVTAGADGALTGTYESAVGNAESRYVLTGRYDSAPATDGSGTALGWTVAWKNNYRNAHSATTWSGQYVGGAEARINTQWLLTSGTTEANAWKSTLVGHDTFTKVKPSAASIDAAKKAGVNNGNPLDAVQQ
Sequence of Torsin-1A (Homo sapiens) (O14656 whole entry, looked up): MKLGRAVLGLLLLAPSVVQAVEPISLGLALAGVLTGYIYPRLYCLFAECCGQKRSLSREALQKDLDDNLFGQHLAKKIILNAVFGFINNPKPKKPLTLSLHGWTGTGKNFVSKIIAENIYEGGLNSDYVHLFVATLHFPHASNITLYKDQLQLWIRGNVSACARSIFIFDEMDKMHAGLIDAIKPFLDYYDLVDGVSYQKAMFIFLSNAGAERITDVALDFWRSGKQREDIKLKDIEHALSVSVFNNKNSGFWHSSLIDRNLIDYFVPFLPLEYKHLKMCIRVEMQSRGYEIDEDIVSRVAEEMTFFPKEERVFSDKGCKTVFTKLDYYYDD
Sequence of NADPH oxidase 4 (Homo sapiens) (Q9NPH5 whole entry, looked up): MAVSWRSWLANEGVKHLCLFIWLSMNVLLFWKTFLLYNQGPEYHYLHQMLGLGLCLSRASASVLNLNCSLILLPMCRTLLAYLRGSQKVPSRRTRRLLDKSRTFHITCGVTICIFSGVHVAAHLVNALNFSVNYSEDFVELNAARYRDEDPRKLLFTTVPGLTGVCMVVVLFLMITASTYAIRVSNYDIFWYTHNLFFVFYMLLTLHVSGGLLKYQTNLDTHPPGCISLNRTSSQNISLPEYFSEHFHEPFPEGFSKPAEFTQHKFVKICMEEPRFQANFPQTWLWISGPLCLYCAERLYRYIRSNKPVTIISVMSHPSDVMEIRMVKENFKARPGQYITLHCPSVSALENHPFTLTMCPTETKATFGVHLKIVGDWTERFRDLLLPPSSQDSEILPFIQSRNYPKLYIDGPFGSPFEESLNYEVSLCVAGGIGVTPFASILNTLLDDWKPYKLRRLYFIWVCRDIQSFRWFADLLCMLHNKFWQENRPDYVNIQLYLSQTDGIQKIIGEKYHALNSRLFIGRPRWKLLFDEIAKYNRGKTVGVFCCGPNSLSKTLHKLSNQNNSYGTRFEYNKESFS
Sequence of NADPH oxidase 2 (Homo sapiens) (P04839 whole entry, looked up): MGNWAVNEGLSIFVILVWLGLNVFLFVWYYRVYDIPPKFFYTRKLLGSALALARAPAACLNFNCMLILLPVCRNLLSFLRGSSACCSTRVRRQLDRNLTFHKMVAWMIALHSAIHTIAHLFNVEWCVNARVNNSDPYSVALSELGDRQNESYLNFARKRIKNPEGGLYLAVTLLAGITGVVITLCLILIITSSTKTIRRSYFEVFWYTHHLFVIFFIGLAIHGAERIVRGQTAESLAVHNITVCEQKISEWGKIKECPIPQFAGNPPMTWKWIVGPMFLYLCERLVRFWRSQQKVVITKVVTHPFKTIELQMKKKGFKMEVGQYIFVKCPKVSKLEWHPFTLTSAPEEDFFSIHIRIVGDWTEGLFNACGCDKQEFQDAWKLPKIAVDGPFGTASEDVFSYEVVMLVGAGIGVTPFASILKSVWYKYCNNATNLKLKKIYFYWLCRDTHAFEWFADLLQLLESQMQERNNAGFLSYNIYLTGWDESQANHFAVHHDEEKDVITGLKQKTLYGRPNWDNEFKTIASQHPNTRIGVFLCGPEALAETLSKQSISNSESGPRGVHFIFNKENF

| Compound | composite z-score [1] | z-score [2] | z-score [3] | z-score [4] | z-score [5] | composite z-score [6] | composite z-score [7] | composite z-score (Torsin-1A (Homo sapiens) [8]) | composite z-score (Torsin-1A (Homo sapiens) [9]) | composite z-score [10] | z-score [11] | composite z-score [12] | z-score [13] | z-score [14] | z-score [15] | z-score [16] | z-score [17] | z-score [18] | z-score [19] | z-score [20] |
| --- | --- | --- | --- | --- | --- | --- | --- | --- | --- | --- | --- | --- | --- | --- | --- | --- | --- | --- | --- | --- |
| O=C(CS)NCCCCCNC(=O)[C@@H]1C[C@@H]2C(=O)N[C@@H](Cc3ccccc3)C(=O)N2[C@@H]1c1cccc(OCCO)c1 | 0.409 | -0.497 (inactive) | -0.042 (inactive) | 0.7 (inactive) | 0.432 (inactive) | -0.0307 | -0.787 | 0.7 | 1.31 | 1.49 | -0.145 (inactive) | -1.01 | 2.5 (inactive) | 0.148 (inactive) | -0.395 (inactive) | -0.0429 (inactive) | -0.16 | 1.73 (inactive) | 0.924 (inactive) | 0.226 |
| C=CC1c2cc(O)c(OC)cc2CCN1Cc1ccc([N+](=O)[O-])o1 (stereo not given) | 0.17 | -0.244 (inactive) | 1.47 (inactive) | -0.321 (inactive) | -0.625 (inactive) | 0.39 | 0.027 | -0.17 | 0.745 | -0.873 | 1.09 (inactive) | 0.0455 | 7.89 (inactive) | 1.17 (inactive) | -0.0585 (inactive) | 0.596 (inactive) | 0.325 | -3.42 (inactive) | -3.12 (inactive) | -3.25 |
| CC(C)c1ccc(NN2C(C(O)Cc3ccccc3)C=CC3C(=O)N(c4ccccc4)C(=O)C32)cc1 (stereo not given) | 0.204 | -0.695 (inactive) | -0.221 (inactive) | 0.243 (inactive) | 2.48 (inactive) | 1.87 | -0.152 | 0.14 | 0.815 | -0.154 | -1.76 (inactive) | 0.181 | 1.93 (inactive) | 1.31 (inactive) | 0.127 (inactive) | 1.05 (inactive) | -1.27 | -0.343 (inactive) | -3.62 (inactive) | -2.69 |
| COCCOC(=O)N1C(=O)[C@@]2(c3cc(C#CCCO)ccc31)[C@H](c1ccccc1OCCO)N1[C@H](c3ccccc3)[C@H](c3ccccc3)OC(=O)[C@H]1[C@@H]2C(=O)N1CCCCCCC1 | 0.405 | -3.64 (inactive) | -1.29 (inactive) | -1.15 (inactive) | 0.481 (inactive) | 1.31 | 1.45 | 1.22 | 0.34 | 1.97 | 1.59 (inactive) | 2.58 | 2.44 (inactive) | 0.0348 (inactive) | 0.431 (inactive) | 0.951 (inactive) | 0.626 | 0.6 (inactive) | 1.29 (inactive) | 1.35 |
| COCCOC(=O)N1C(=O)[C@@]2(c3cc(C#Cc4ccc(OC)cc4)ccc31)[C@H](c1ccc(OCCO)cc1)N1[C@H](c3ccccc3)[C@H](c3ccccc3)OC(=O)[C@H]1[C@@H]2C(=O)Nc1nc2ccccc2s1 | 0.144 | -1.1 (inactive) | 0.408 (inactive) | 0.272 (inactive) | -0.175 (inactive) | 1.19 | 0.164 | 0.29 | 0.461 | 0.691 | 0.905 (inactive) | 0.101 | 4.12 (inactive) | 2.5 (inactive) | -0.16 (inactive) | 2.13 (inactive) | 0.0972 | 1.29 (inactive) | 0.402 (inactive) | 0.944 |
| O=C1C2C=CC(C(O)C=Cc3ccc([N+](=O)[O-])cc3)N(Nc3ccccc3)C2C(=O)N1c1ccccc1 (stereo not given) | 0.264 | -0.132 (inactive) | -0.633 (inactive) | -0.143 (inactive) | -0.148 (inactive) | 1.53 | 0.117 | -0.283 | 0.0565 | 0.0063 | -0.323 (inactive) | 0.424 | 11 (active) | 2.2 (inactive) | 0.478 (inactive) | 1.81 (inactive) | -0.914 | -1.72 (inactive) | -2.96 (inactive) | -2.32 |
| CC(C)C[C@@H]1NC(=O)CNC(=O)[C@@]23C(=O)N[C@@H](Cc4ccccc4)C2[C@H](C)[C@@]2(C)O[C@H]2C3/C=C/C/C=C\CNC1=O (stereo not given in full) | 0.184 | 0.0431 (inactive) | -0.826 (inactive) | -0.417 (inactive) | 0.297 (inactive) | -0.0691 | -0.0494 | 1.09 | -0.134 | 1.5 | -0.455 (inactive) | -0.0265 | 0.349 (inactive) | -0.262 (inactive) | 0.183 (inactive) | -0.16 (inactive) | -0.0425 | 0.217 (inactive) | 1.1 (inactive) | 0.149 |
| CCOC(=O)C[C@H]1[C@H](OC(=O)c2ccc(C(=O)c3ccccc3)cc2)[C@@H](NC(=O)CC(C)C)c2cc(OCCCO)ccc2N1C(=O)Cc1ccc(OC)cc1 | 0.11 | -0.349 (inactive) | -0.356 (inactive) | 0.731 (inactive) | -0.117 (inactive) | -0.0635 | 0.128 | 0.311 | 0.498 | -0.0145 | 0.23 (inactive) | 0.243 | 4.38 (inactive) | 0.351 (inactive) | -0.0495 (inactive) | 0.0625 (inactive) | -0.174 | -0.354 (inactive) | 0.528 (inactive) | 0.522 |
| CCOC(=O)C1=C[C@@H](C(C)(C)C)N(S(=O)(=O)c2ccc(C)cc2)[C@H]1c1ccc(C)cc1 | 0.514 | -5 (inactive) | 0.311 (inactive) | -0.0137 (inactive) | -0.1 (inactive) | 1.35 | 0.0857 | 0.392 | 0.361 | 1.7 | -1.92 (inactive) | 0.121 | 0.302 (inactive) | 0.54 (inactive) | 0.0464 (inactive) | -0.0532 (inactive) | -0.53 | -0.875 (inactive) | -0.25 (inactive) | 0.251 |
